Data from PubChem BioAssay AID2314 (National Center for Advancing Translational Sciences (NCATS), 2010).
Out of some 300,000 compounds screened, about 37,000 (12%) were called active. Rule as the data show it: active = max response mostly above about 13% (no sharp cut-off); inactive = mostly below about 14%. The entries come from a sample that favours actives as a whole.

Test: Cycloheximide Counterscreen for Small Molecule Inhibitors of Shiga Toxin; also: read at 38.3 µM for the half of the compounds with a filed dose; 0% is about no effect
Conditions: cell reporter, cycloheximide protein synthesis inhibition counterscreen; stronger effect = higher value

SMILES | max response
Cc1ccc(N=C2NC(=O)c3cccc([N+](=O)[O-])c32)cc1 | 37.1% (active)
CCCCOC(=O)c1ccc(NC(c2ccc(C)cc2)P(=O)(OC)OC)cc1 (stereo not given) | -2.29% (inactive)
O=C(Oc1cccc(N2C(=O)C3C4c5ccccc5C(c5ccccc54)C3C2=O)c1)c1ccco1 (stereo not given) | -4.24% (inactive)
Cc1cccc(C(=O)Nc2ccc3c(c2)C(=O)N(CC(C)C)C3=O)c1 | 10.4% (inactive)
COCCCC1CCN(C(=O)C2CCC(=O)N(C3CCCCCC3)C2)CC1 (stereo not given) | -2.1% (inactive)
CC1=Nn2c(nnc2-c2ccccc2)SC1 | 1.95% (inactive)
O=C1N/C(=C/c2cccn2-c2ccccc2)C(=O)N1c1cccc(Cl)c1 | 34.8% (active)
Cc1ccccc1CN1CCC(C(=O)Nc2ccc(Oc3cccnc3)cc2)CC1 | 1.17% (inactive)
N#C/C(=C(/O)COc1cccc2ccccc12)c1nc2ccccc2[nH]1 | 2.08% (inactive)
COc1ccc(Nc2cc(Sc3ccc(OC)cc3)ncn2)cc1 | 12.3% (inactive)
COc1cc(OC)cc(C(=O)NCC(=O)OCc2csc(-c3ccccc3)n2)c1 | 20.1% (active)
CCCNCc1cc(OCC)c(OCC(=O)Nc2ccccc2)cc1Br | -0.891% (inactive)
COC(=O)N/N=C/c1ccc(/C=N/NC(=O)OC)cc1 | -2.42% (inactive)
Cc1nc(C)c(C(=O)Nc2ccc(C)c(F)c2)o1 | 5.75% (inactive)
CN(C)CCCn1c(=O)n(Cc2ccccc2)c(=O)c2c3c(sc21)CCCCC3 | -4.51% (inactive)
Cn1c(Cn2nnc3ccccc32)nnc1SCC(=O)c1ccccc1F | 1.74% (inactive)
O=C(c1cc(C(=O)N2CCN(c3ccc(F)cc3)CC2)cc([N+](=O)[O-])c1)N1CCN(c2ccc(F)cc2)CC1 | 1.24% (inactive)
CC1(C)C2CCC1(C)C(OC(=O)c1ccc(O)cc1)C2 (stereo not given) | -2.8% (inactive)
CCOC(=O)C(C)n1cnc2c(nnn2-c2ccc(F)cc2)c1=O (stereo not given) | 8.68% (active)
COc1ccc(C(=O)C2CCCN(Cc3cccn3-c3ccccn3)C2)c(C)c1 (stereo not given) | -2.02% (inactive)
COc1ccc2[nH]c3nc(SCC(=O)NC4CC4)nnc3c2c1 | -1.61% (inactive)
COc1ccc(-n2nnnc2SCC(=O)c2ccc(OC)c(OC)c2)cc1 | -0.506% (inactive)
O=C1CCC(C(=O)N2CCN(c3ccccc3Cl)CC2)CN1CC1CCCCC1 (stereo not given) | 9.87% (inactive)
COc1cccc(CNC(=O)C2CCCN(S(=O)(=O)N3CC(C)CC(C)C3)C2)c1 (stereo not given) | 3.03% (inactive)

SMILES | max response
CN(C)Cc1c(C(=O)N/N=C/c2ccccc2OCc2ccc(F)cc2)nnn1-c1nonc1N | -5.05% (inactive)
COc1ccccc1CNC(=O)C1CCN(C(=O)[C@@H]2Cc3ccccc3CN2)CC1 | 2.06% (inactive)
Cc1cc(Cl)c2oc(C(=O)N3CCC(O)(c4ccccc4)CC3)c(C)c2c1 | 4.04% (inactive)
O=S(=O)(c1ccc(F)cc1)N1CCN=C1SCc1cccc(F)c1 | 7.74% (inactive)
COc1ccc(C)cc1S(=O)(=O)NCCc1ccccc1 | -1.77% (inactive)
Cc1nc(SCC(=O)Nc2cc(C)on2)c2c(C)c(C)sc2n1 | -2.36% (inactive)
COC(=O)c1ccc(NCC(=O)N2CCCCCC2)cc1 | 19.4% (active)
COc1ccc(C(=O)NNC(=O)c2cnccn2)cc1[N+](=O)[O-] | 1.13% (inactive)
Cn1ccc(NC(=O)Nc2ccc(Cl)cc2)n1 | 36.8% (active)
Fc1ccc(Cn2nnnc2C(c2cccs2)N2CCCCCC2)cc1 (stereo not given) | 0.541% (inactive)
Cc1c(Cc2ccccc2)c(=O)oc2cc(OCC(N)=O)ccc12 | 1.87% (inactive)
COC(=O)c1ccc(CSc2nc3cc(Cl)ccc3o2)cc1 | -2.59% (inactive)
COc1ccc(CNc2ccc3c(c2)CCC3)cc1OC | 28.7% (active)
COc1cc(NC(=O)c2ccccc2)c(OC)cc1NC(=O)Cc1ccccc1 | -0.835% (inactive)
O=C(NNC(=O)c1ccc(Cl)cc1Cl)c1cccs1 | 47.6% (active)
Cc1cccc(C(=O)NCCCN2CCCC2=O)c1 | -1.36% (inactive)
O=C(N/N=C/c1ccccn1)c1cccc(NC(=O)c2ccc(Cl)cc2)c1 | 13% (inactive)
O=C(COc1ccccc1)Nc1ccc(C(=O)N2CCCC2)cc1 | 37.5% (inactive)
CCn1c(CC(=O)Nc2ccccc2)nnc1SCC(=O)N1CCOCC1 | -2.97% (inactive)
Cc1cccc(NC(=O)Nc2ccc3c(c2)OCO3)n1 | 45.7% (active)
c1coc(CNc2ncnc3ccccc23)c1 | -1.39% (inactive)
CCC(C(=O)OC)n1cnc2c(oc3ccccc32)c1=O (stereo not given) | -2.56% (inactive)
Cc1ccc(C(=O)OC2CCCN(C)C2)cc1 (stereo not given) | 6.14% (inactive)
Cc1ccc(C(=O)N(CC(=O)NC2CCCC2)c2ccc(F)cc2)s1 | -2.41% (inactive)

SMILES | max response
CCOC(=O)c1ccccc1NC(=O)CSc1nc2ccccc2c(=O)[nH]1 | -3.39% (inactive)
Cc1ccc(OCC(=O)Nc2ccc(-c3nnc(-c4ccco4)o3)cc2)cc1 | 28.8% (active)
Cc1ccc(N2C(=O)C3C4C=CC(CC4)C3C2=O)cc1Br (stereo not given) | 0.748% (inactive)
CCOc1ccc2[nH]c(C(=O)N/N=C/c3cccc(OC)c3OC)cc2c1 | 9.3% (inactive)
Cn1c(SCC(=O)C(C)(C)C)nnc1-c1ccccn1 | 18.9% (inactive)
COc1cc2c(cc1OC)C(c1ccccc1Br)NC(=O)C2 (stereo not given) | 2.36% (inactive)
OC(COCC1COc2ccccc2O1)CN1CCN(c2ccc(F)cc2)CC1 (stereo not given) | -1.11% (inactive)
Cc1ccc(C(=O)NCC(=O)OCc2nnc(-c3ccccc3)o2)cc1 | 23.8% (active)
CC(c1nnc(SCC(=O)Nc2sccc2C#N)n1-c1ccc(Cl)cc1)N(C)C (stereo not given) | -5.17% (inactive)
CC(C)CNC(=S)NNC(=O)c1nn(C)cc1Cl | -2.88% (inactive)
COc1ccc(C(=O)N2CCC(C(=O)Nc3ccc(C)cc3)CC2)cc1 | 4.42% (inactive)
Cc1c(-c2ccccc2)n[nH]c1C(=O)N=Nc1c(O)[nH]c2ccccc12 | 8.32% (inactive)
CCCC(=O)Nc1nnc(-c2ccccc2)o1 | -3.55% (inactive)
CCn1c(CSCc2c(Cl)cccc2Cl)n[nH]c1=S | 7.21% (inactive)
Cc1cccc(C(=O)Nc2ccccc2-c2nnn(CC(=O)Nc3ccc4c(c3)OCCO4)n2)c1 | -4.9% (inactive)
C=C1O[C@@](CO)(n2cnc3c(N)ncnc32)[C@H](O)[C@@H]1O | 1.03% (inactive)
O=C(N/N=C/c1ccc2c(c1)OCO2)c1ccc(Cn2cc([N+](=O)[O-])cn2)o1 | 12.3% (inactive)
O=[N+]([O-])c1cnc2ccc3ccccc3c2c1 | 8.23% (inactive)
CC1CCCN(CC(O)COc2ccc3c(c2)OCO3)C1 (stereo not given) | 4.28% (inactive)
CC(/C=C/c1ccccc1)=N\NC(=O)C1CC1(C)c1ccccc1 (stereo not given) | -2.65% (inactive)
CCCCN(C)CCNC(=O)C1CCCN(S(=O)(=O)c2cccc3nsnc23)C1 (stereo not given) | -7.69% (inactive)
COc1ccc2cc(S(=O)(=O)Nc3ccccn3)ccc2c1 | -3.68% (inactive)
Cc1csc(NC(=O)Nc2ccccc2[N+](=O)[O-])n1 | 40.4% (active)
Cc1ccc(NC(=O)Nc2ccccc2)c(Br)c1 | 64.5% (active)

SMILES | max response
CCN1CCN(CCNC(=O)c2ccc3c(c2)NC(=O)/C(=C\c2ccc(OC)c(OC)c2)S3)CC1 | 1.31% (inactive)
CCS(=O)(=O)C1=NSC2=NC(=O)/C(=C\c3ccc(OS(=O)(=O)c4ccccc4)cc3)C(=N)N21 | 23.1% (active)
COc1ccc(/C=N/NC(=O)CNC(=O)c2ccc(S(=O)(=O)N3CCCC3)cc2)c(OC)c1 | -1.52% (inactive)
Cn1c(SCC(=O)N2CCCCC2)nc2c(c1=O)SCC2 | 9.54% (inactive)
CCCCCOc1ccc(/C=C/C(=O)NCCc2nc3ccccc3[nH]2)cc1OC | 1.2% (inactive)
O=C(Cc1cccc2ccccc12)NCCC1=CCCCC1 | -2.35% (inactive)
CCOC(=O)c1c(NC(=S)NC)sc2c1CCCC2 | 20.2% (inactive)
CC1CCN(C(=O)c2ccc(CSc3ccc(Cl)cc3)cc2)CC1 | -3.83% (inactive)
CS(=O)(=O)N1CCN(C(=O)Cc2ccccc2)CC1 | -2.32% (inactive)
CC(CN1CCCCC1)OC(=O)c1ccccc1Cl (stereo not given) | 22.1% (active)
CC(C)c1ccc(NC(=S)NC2CC3C=CC2C3)cc1 (stereo not given) | 51.4% (active)
COC(=O)c1cc(OC)c(OC)cc1NC(=O)CSc1ccc(C)cc1 | -2.51% (inactive)
Cc1ccc(S(=O)(=O)N(CC(=O)NCc2ccco2)c2ccccc2C)cc1 | -4.61% (inactive)
CC1CCCCN1CCCNC(=O)Cn1ncc2c([nH]c3ccccc32)c1=O (stereo not given) | -1.43% (inactive)
O=C(CN1CCC(O)(c2cccc(C(F)(F)F)c2)CC1)NCCc1ccccc1 | -0.807% (inactive)
O=C(NCCc1ccccc1)C1CCN(S(=O)(=O)c2ccc(Br)s2)CC1 | 11.9% (active)
CCOC(=O)c1sc(/N=C/C2=C(O)CC(C)(C)CC2=O)c(C(=O)OCC)c1C | 65.5% (active)
COc1cc(S(=O)(=O)Nc2ncn[nH]2)ccc1Cl | -1.79% (inactive)
CCCc1nnc(NC(=O)c2cccs2)s1 | 12.8% (active)
COc1cccc(OCc2cc(C(=O)N3CCN(C(=O)c4ccco4)CC3)no2)c1 | 44.9% (active)
CCCc1cc(=O)n2[nH]c(C)c(-c3ccc(Cl)cc3)c2n1 | -2.56% (inactive)
CCc1ccc(C2N3CC4([N+](=O)[O-])CN2CC([N+](=O)[O-])(C3)C4(C)C)cc1 (stereo not given) | -2.16% (inactive)
CCOc1ccc2nc(/N=C/c3nc(-c4ccccc4)oc3O)sc2c1 | -1.31% (inactive)
